Compounds without any hit were thinned out: in the full panel of roughly 79,000, 15% have a hit. The source made the active and inactive calls. Rule as the data show it: active = growth inhibition above about 70%; inactive = the rest. *1 amine or outer side, *2 acyl side, *3 side chain or, on linkers, in order; H or OH if unused. Where a SMILES comes first, the peptide text is derived from it. [ ]: non-standard residue; d: D form. The star is where a group is joined. X17 = CC(=O)N(C)SCC(N[*:1])C(=O)[*:2]; Fmoc = O=C(OCC1c2ccccc2-c2ccccc21)*; For = O=C*

The first assay can be described thus: NCI Yeast Anticancer Drug Screen. Data for the sgs1 mgt1 strain (AID 161).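 Also: 0% = growth of cultures given vehicle only.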 As to conditions: S. cerevisiae sgs1 mgt1 strain, at 50.0 µM, active compounds read high. The method, boiled down: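 Compounds are added to genetically altered yeast, and growth is compared with cultures given vehicle alone to give percent inhibition.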
Regarding `c1ccc(N2C3Sc4ncccc4C2Sc2ncccc23)cc1`, the growth inhibition was 16.6% (inactive).
On the same count and under the same terms, for `O=C(O)CSC(CC(=O)O)C(=O)O` (stereo not given) the value was 17.7% (inactive); for `CC(=O)C(CCN(C)C)(c1ccccc1)C1CCCCC1` (stereo not given), -2.85% (inactive); for `Cc1ccc(S(=O)(=O)Nc2ccccc2-c2nc3ccc([N+](=O)[O-])cc3c(=O)o2)cc1`, 22.1% (inactive).
As to `Nc1nc(N)nc(-c2ccccc2N)n1`, the growth inhibition was -14.2% (inactive).
The same measure, in the same setting: for `COC1OC(COC(=O)c2ccc([N+](=O)[O-])cc2)C(O)C1SC#N` (stereo not given) the value was 41.3% (inactive); for `Cc1cccc(Cl)c1NC(=O)C(Cl)Cl`, 8% (inactive); for `Cc1cc(S(=O)(=O)Nc2nnc3cc(C(F)(F)F)cc(C)n23)c(S)cc1Cl`, -38.1% (inactive).
On the same count and under the same terms, for `SC1c2ccccc2-c2ccccc21` the value was 7.5% (inactive).
The same measure, in the same setting: for `Cc1cc(N(CCC#N)CCC#N)ccc1/C=C(\NC(=O)/C=C/c1ccccc1)C(=O)Nc1ccc(Cl)cc1` the value was 2.2% (inactive); for `COc1cc(C(c2c(O)c3ccccc3oc2=O)N2CCCC2)cc(OC)c1OC` (stereo not given), 7.05% (inactive); for `O=C(O)CCC(NC(=O)/C(=C/c1ccccc1)NC(=O)c1ccccc1)C(=O)O` (stereo not given), 31% (inactive).
Regarding `O=[N+]([O-])c1ccc(-c2ccncc2)cc1`, the growth inhibition was -19.4% (inactive).
Turning to `C=CCOc1ccc2cc(Br)ccc2c1`, the growth inhibition is 6.3% (inactive).
Still for that read-out and setting: for `CSCCC(N)C(=O)NCCS(=O)(=O)O` (stereo not given) the value was 14.8% (inactive); for `CCOC(=O)CN(C)C#N`, -44% (inactive); for `CNC(=O)n1cnc2ccccc21`, 37% (inactive).
The same measure, in the same setting: the result for `CCCCCCCCC/C=C1\CCC(CN2CCOCC2)C1=O` (stereo not given) reads 90.3% (active).
Consider `O=[N+]([O-])c1ccc(Oc2cccc3ccccc23)c([N+](=O)[O-])c1`, for which the growth inhibition is 18.5% (inactive).
As for `COC(=O)c1cc2cccn2cn1`, the growth inhibition is -13.2% (inactive).
Still for that read-out and setting: for `CCOC(=O)Nc1cc(Cl)c2nnn(C(=O)OCC)c2n1` the value was 97.9% (active); for `Cc1ccc(S(=O)(=O)N(CCO)CCCO)cc1`, -9.95% (inactive).
For `O=C(O)C=C1CCCCC1`, the growth inhibition was 20% (inactive).
Same read-out and setting: for `N#Cc1nc[nH]c1C(N)=O` the value was -14.2% (inactive).
Still for that read-out and setting: the result for `CCc1cc(O)c([N+](=O)[O-])cc1[N+](=O)[O-]` reads 21.1% (inactive).
As to `O=C(O)c1c(CN2CCOCC2)c(O)c(O)c(O)c1CN1CCOCC1`, the growth inhibition was -7.1% (inactive).
As to `N#CC(/C(=N\NC(N)=S)C(=O)NC1C2CC3CC(C2)CC1C3)c1ccc(Cl)cc1` (stereo not given), the growth inhibition is 19.8% (inactive).
The same measure, in the same setting: for `CCC(=O)Nc1ncnc2ncn(C(=O)CC)c12` the value was -32.9% (inactive); for `CC(=O)N(C)SCC(NC(=O)C(Cc1ccccc1)NC(=O)OCC1c2ccccc2-c2ccccc21)C(=O)NC(Cc1ccccc1)C(=O)NC(Cc1cn(C=O)c2ccccc12)C(=O)NC(CCCCNC(=O)OCC1c2ccccc2-c2ccccc21)C(=O)NC(C(=O)NC(CSN(C)C(C)=O)C(=O)NC(C(N)=O)C(C)O)C(C)O` (stereo not given) (Fmoc-F[X17]FW(For)K(Fmoc)T[X17]T-NH2; configuration not given here), 65.1% (inactive); for `CCC1(C)NN=C2C(=CC=C3NNC(C)(CC)N32)n2cccc21` (stereo not given), -19.1% (inactive).
Same read-out and setting: the result for `CC(=O)[CH-]C(=O)c1ccccc1.CC(=O)[CH-]C(=O)c1ccccc1.CC(C)CCCC(C)[C@H]1CCC2[C@@H]3CC=C4C[C@@H]([O-])CC[C@]4(C)C3CC[C@@]21C.CC[O-].[Ti+4]` (stereo not given in full) reads 10.2% (inactive); that for `CC1(C)CC(=O)C(C(c2ccc3c(c2)CCC3)C2C(=O)CC(C)(C)CC2=O)C(=O)C1`, -31.1% (inactive).
The same measure, in the same setting: for `CCn1c(=O)c2nc(SC)sc2n(-c2ccc(C)cc2)c1=O` the value was -5.7% (inactive).
Turning to `CCOC(=O)c1c2ccc(/C=C/c3ccccn3)ccc-2c(C(=O)OCC)c1N`, the growth inhibition was -1% (inactive).
On the same count and under the same terms, for `COc1ccc(NC(=O)c2oc3cc(O)ccc3c(=O)c2C)c([N+](=O)[O-])c1` the value was 11.5% (inactive); for `CS/C(=N/S(=O)(=O)c1ccccc1)NNC(=S)Nc1ccc(C(C)C)cc1`, 27.2% (inactive).
Same read-out and setting: the result for `CC1(C)CNC[C@](C)(OCc2ccccc2)N1` reads -11.3% (inactive); that for `c1cc2cc(c1)CNCCNCCNCc1cccc(c1)CNCCNCCNC2`, -30.6% (inactive).
On the same count and under the same terms, the result for `O=C(CN1CCOCC1)CC(O)(C(F)(F)F)C(F)(F)F` reads -1.65% (inactive); that for `CCOC(C)C(=O)C=O` (stereo not given), -17.2% (inactive).

A short description of the next assay: NCI Yeast Anticancer Drug Screen. Data for the cln2 rad14 strain (AID 165).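 Also: 0% = growth equal to vehicle treated cultures.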 As to conditions: S. cerevisiae cln2 rad14 strain, at 50.0 µM, active compounds read high. The method, boiled down: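 Growth inhibition, relative to vehicle-treated controls, is the read-out. The test organism is a yeast strain with defined genetic alterations, cln2 rad14.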
For `c1ccc(N2C3Sc4ncccc4C2Sc2ncccc23)cc1`, the growth inhibition is 6.1% (inactive).
Turning to `O=C(O)CSC(CC(=O)O)C(=O)O` (stereo not given), the growth inhibition is 8.85% (inactive).
The same measure, in the same setting: for `CC(=O)C(CCN(C)C)(c1ccccc1)C1CCCCC1` (stereo not given) the value was -6.65% (inactive).
The same measure, in the same setting: for `Cc1ccc(S(=O)(=O)Nc2ccccc2-c2nc3ccc([N+](=O)[O-])cc3c(=O)o2)cc1` the value was 1.1% (inactive); for `Nc1nc(N)nc(-c2ccccc2N)n1`, -45% (inactive); for `COC1OC(COC(=O)c2ccc([N+](=O)[O-])cc2)C(O)C1SC#N` (stereo not given), -10.1% (inactive).
Take `Cc1cccc(Cl)c1NC(=O)C(Cl)Cl`: the growth inhibition is 4.55% (inactive).
The same measure, in the same setting: for `Cc1cc(S(=O)(=O)Nc2nnc3cc(C(F)(F)F)cc(C)n23)c(S)cc1Cl` the value was -15.8% (inactive).
For `SC1c2ccccc2-c2ccccc21`, the growth inhibition was 7.25% (inactive).
On the same count and under the same terms, for `Cc1cc(N(CCC#N)CCC#N)ccc1/C=C(\NC(=O)/C=C/c1ccccc1)C(=O)Nc1ccc(Cl)cc1` the value was 1.7% (inactive).
Same read-out and setting: the result for `COc1cc(C(c2c(O)c3ccccc3oc2=O)N2CCCC2)cc(OC)c1OC` (stereo not given) reads 4.05% (inactive).
The same measure, in the same setting: for `O=C(O)CCC(NC(=O)/C(=C/c1ccccc1)NC(=O)c1ccccc1)C(=O)O` (stereo not given) the value was 8.75% (inactive); for `O=[N+]([O-])c1ccc(-c2ccncc2)cc1`, 20.6% (inactive); for `C=CCOc1ccc2cc(Br)ccc2c1`, -24.1% (inactive).
As for `CSCCC(N)C(=O)NCCS(=O)(=O)O` (stereo not given), the growth inhibition was -8% (inactive).
The same measure, in the same setting: for `CCOC(=O)CN(C)C#N` the value was -5.3% (inactive); for `CNC(=O)n1cnc2ccccc21`, 13.1% (inactive); for `CCCCCCCCC/C=C1\CCC(CN2CCOCC2)C1=O` (stereo not given), 89.6% (active).
Same read-out and setting: the result for `O=[N+]([O-])c1ccc(Oc2cccc3ccccc23)c([N+](=O)[O-])c1` reads -82.5% (inactive); that for `COC(=O)c1cc2cccn2cn1`, -27.4% (inactive); that for `CCOC(=O)Nc1cc(Cl)c2nnn(C(=O)OCC)c2n1`, 90.7% (active).
As for `Cc1ccc(S(=O)(=O)N(CCO)CCCO)cc1`, the growth inhibition is 5.1% (inactive).
Still for that read-out and setting: the result for `O=C(O)C=C1CCCCC1` reads 10.4% (inactive); that for `N#Cc1nc[nH]c1C(N)=O`, 11.8% (inactive).
Regarding `CCc1cc(O)c([N+](=O)[O-])cc1[N+](=O)[O-]`, the growth inhibition is -34.8% (inactive).
The same measure, in the same setting: the result for `O=C(O)c1c(CN2CCOCC2)c(O)c(O)c(O)c1CN1CCOCC1` reads -2.3% (inactive); that for `N#CC(/C(=N\NC(N)=S)C(=O)NC1C2CC3CC(C2)CC1C3)c1ccc(Cl)cc1` (stereo not given), 10.1% (inactive).
Same read-out and setting: the result for `CCC(=O)Nc1ncnc2ncn(C(=O)CC)c12` reads -23.6% (inactive).
The same measure, in the same setting: for `CC(=O)N(C)SCC(NC(=O)C(Cc1ccccc1)NC(=O)OCC1c2ccccc2-c2ccccc21)C(=O)NC(Cc1ccccc1)C(=O)NC(Cc1cn(C=O)c2ccccc12)C(=O)NC(CCCCNC(=O)OCC1c2ccccc2-c2ccccc21)C(=O)NC(C(=O)NC(CSN(C)C(C)=O)C(=O)NC(C(N)=O)C(C)O)C(C)O` (stereo not given) (Fmoc-F[X17]FW(For)K(Fmoc)T[X17]T-NH2; configuration not given here) the value was 82.2% (active); for `CCC1(C)NN=C2C(=CC=C3NNC(C)(CC)N32)n2cccc21` (stereo not given), 3.5% (inactive).
Take `CC(=O)[CH-]C(=O)c1ccccc1.CC(=O)[CH-]C(=O)c1ccccc1.CC(C)CCCC(C)[C@H]1CCC2[C@@H]3CC=C4C[C@@H]([O-])CC[C@]4(C)C3CC[C@@]21C.CC[O-].[Ti+4]` (stereo not given in full): the growth inhibition was -33.9% (inactive).
The same measure, in the same setting: for `CC1(C)CC(=O)C(C(c2ccc3c(c2)CCC3)C2C(=O)CC(C)(C)CC2=O)C(=O)C1` the value was 23.9% (inactive).
As to `CCn1c(=O)c2nc(SC)sc2n(-c2ccc(C)cc2)c1=O`, the growth inhibition was 9.7% (inactive).
On the same count and under the same terms, the result for `CCOC(=O)c1c2ccc(/C=C/c3ccccn3)ccc-2c(C(=O)OCC)c1N` reads 13% (inactive); that for `COc1ccc(NC(=O)c2oc3cc(O)ccc3c(=O)c2C)c([N+](=O)[O-])c1`, 11.9% (inactive).
For the compound `CS/C(=N/S(=O)(=O)c1ccccc1)NNC(=S)Nc1ccc(C(C)C)cc1`, the growth inhibition was 22.6% (inactive).
In the case of `CC1(C)CNC[C@](C)(OCc2ccccc2)N1`, the growth inhibition was 11.2% (inactive).
Still for that read-out and setting: for `c1cc2cc(c1)CNCCNCCNCc1cccc(c1)CNCCNCCNC2` the value was 16.9% (inactive).
Still for that read-out and setting: the result for `O=C(CN1CCOCC1)CC(O)(C(F)(F)F)C(F)(F)F` reads 7.1% (inactive).
Still for that read-out and setting: the result for `CCOC(C)C(=O)C=O` (stereo not given) reads -4.55% (inactive).

These data come from PubChem BioAssay (NCI).
